# LAP4 TOR yeast – modulators of TOR pathway LAP4-GFP in S. cerevisiae; AID 2023; S. cerevisiae LAP4-GFP multiplex, flow cytometry GFP, 3 h; median GFP as percent of DMSO wells; 320,000 compounds, 0.34% hits; GFP response vs DMSO, % at 10 µM;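 active means GFP response vs DMSO above a set limit, about the screen mean plus 3 SD, cut at about 150% in these data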
# MEP2 TOR yeast – modulators of TOR pathway MEP2-GFP in S. cerevisiae; AID 2016; GFP response vs DMSO, % at 10 µM; 330,000 compounds, 0.51% hits; S. cerevisiae MEP2-GFP strain, flow cytometry GFP, 3 h; 100% = DMSO control level;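 active means GFP response versus DMSO above a set limit, roughly screen mean plus 3 SD, cut at about 180% in these data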;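 further: median GFP fluorescence of the barcode-gated MEP2-GFP cells per well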
# CIT2-GFP yeast – yeast TOR pathway CIT2-GFP modulation. S. cerevisiae CIT2-GFP strain, flow cytometry, 3 h; 100 means same as DMSO wells. GFP response vs DMSO, % at 10 µM. 320,000 compounds, 0.065% hits;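 active means GFP response relative to DMSO above a set limit, near the screen mean plus 3 SD, cut at about 150% in these data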;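 further: ratio of well median GFP fluorescence to mean of DMSO wells on the plate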
# RPL19A TOR yeast – alters RPL19A-GFP fluorescence in TOR pathway yeast screen; S. cerevisiae RPL19A-GFP strain, flow cytometry, 3 h; hits give low values; percent response vs DMSO, % at 10 µM; 330,000 compounds, 0.3% hits;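 active means percent response vs DMSO below 50%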;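 further: median channel GFP fluorescence of the barcoded RPL19A-GFP strain; ratio of sample median GFP to plate DMSO average so 100% = DMSO; lower means less RPL19A-GFP as with rapamycin TOR inhibition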
# AGP1-GFP MLPCN – yeast TOR pathway AGP1-GFP modulation | S. cerevisiae AGP1-GFP multiplex flow cytometry, 3 h; GFP as percent of DMSO wells | GFP response vs DMSO, % at 10 µM | 320,000 compounds, 0.02% hits | AID 2066;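 active means GFP response relative to DMSO above a set limit, near screen average plus 3 SD, cut at about 150% in these data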;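 further: median GFP channel fluorescence of the gated AGP1 strain per well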
# LAP4-GFP pick2 – yeast LAP4-GFP modulation, second cherry pick | shares compounds with LAP4 TOR yeast | S. cerevisiae LAP4-GFP strain, flow cytometry GFP, 3 h | GFP response vs DMSO, % at 10 µM | 590 compounds, 20% hits | AID 2621;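 active means GFP signal as percent of the solvent control above about 150%, meaning raised reporter expression, limit read from the data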;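 further: ratio of well median GFP fluorescence to plate DMSO mean so 100% = DMSO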
# MEP2-GFP pick2 – reconfirmed MEP2-GFP TOR pathway modulator in yeast; AID 2622; S. cerevisiae MEP2-GFP strain, flow cytometry GFP, 3 h; GFP response vs DMSO, % at 10 µM; shares compounds with LAP4 TOR yeast; 590 compounds, 10% hits;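 active means GFP signal above 150% of the solvent control wells, that is a rise of more than half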;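 further: median channel GFP fluorescence of all gated yeast cells per well; ratio of median GFP to plate DMSO average so 100% = DMSO level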
# RPL19A-GFP pick2 – reconfirmed modulator of RPL19A-GFP TOR reporter in yeast | shares compounds with LAP4 TOR yeast | S. cerevisiae RPL19A-GFP strain, flow cytometry GFP, 3 h; hits give low values; 100% means same as DMSO wells | GFP response vs DMSO, % at 10 µM | 590 compounds, 3% hits | AID 2623;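 active means under 65% GFP response relative to DMSO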;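 further: median GFP channel fluorescence per well over the all cells gate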
# CIT2-GFP pick2 – reconfirmed modulator of CIT2-GFP TOR reporter in yeast | GFP response vs DMSO, % at 10 µM | S. cerevisiae CIT2-GFP strain, flow cytometry GFP, 3 h; DMSO control wells read 100% | shares compounds with LAP4 TOR yeast | 590 compounds, 8% hits;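 active means GFP response vs DMSO above about 150%, limit read from the data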;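 further: median green fluorescence per well over all gated yeast cells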
# AGP1-GFP pick2 – reconfirmed modulator of AGP1-GFP TOR reporter in yeast | shares compounds with LAP4 TOR yeast | S. cerevisiae AGP1-GFP strain, flow cytometry GFP, 3 h | percent response vs DMSO, % at 10 µM | 590 tested, under 10 active | AID 2643;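 active means over 150 percent of DMSO response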;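 further: median GFP channel fluorescence over all cells without mother daughter split; sample median GFP divided by mean DMSO control so 100% equals DMSO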
# s288c autofluor – yeast s288c autofluorescence artifact, counter-screen; shares compounds with LAP4 TOR yeast; S. cerevisiae s288c, 520 nm autofluorescence, flow cytometry, 3 h; hits give high values; zero means same as solvent-only cells; fluorescence change (kMESF span) at 33 µM; 610 tested, under 10 active; AID 2757;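 active means fluorescence span over the dose series, or activity score, above about 33, limit read from the data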
# * hit, by the source's call; ? = inconclusive; · = no result shown; [ ] = remark or other dose. An excerpt weighted towards active compounds, which were near 0.93% of everything screened.
SMILES,LAP4 TOR yeast,MEP2 TOR yeast,CIT2-GFP yeast,RPL19A TOR yeast,AGP1-GFP MLPCN,LAP4-GFP pick2,MEP2-GFP pick2,RPL19A-GFP pick2,CIT2-GFP pick2,AGP1-GFP pick2,s288c autofluor
COc1ccc(OC)c2sc(N3CCN(C(=O)c4ccc([N+](=O)[O-])s4)CC3)nc12,160*,106,88,95,86,136,143,97,147,99,·
Fc1ccc(NC(=S)Nc2cc(-c3ccccc3)[nH]n2)cc1Cl,107,95,91,92,99,·,·,·,·,·,·
COc1ccc(S(=O)(=O)N2CCCCCC2)cc1C(=O)NC1(C)CCS(=O)(=O)C1 (stereo not given),103,102,105,100,104,·,·,·,·,·,·
O=C(NCc1ccccc1)N1CCC(CO)(CCc2ccccc2)CC1,121,109,113,100,117,·,·,·,·,·,·
CC1=NNC(=O)/C1=C\c1cn(-c2ccccc2)nc1-c1cccs1,263*,108,94,92,88,·,·,·,·,·,3
CCc1noc(C)c1C(=O)Nc1nc2c(F)cc(F)cc2s1,163*,95,66,86,84,122,111,93,87,90,·
Cc1ccc(C(=O)N/N=c2\oc3ccccc3cc2C(N)=O)cc1,91,98,102,101,93,·,·,·,·,·,·
CCCN1CCN(CCCNC(=O)c2ccccc2NC(=O)C2=C(C)OCCS2)CC1,103,100,96,101,96,·,·,·,·,·,·
CCCC(=O)N/C(N)=N/c1nc2ccccc2o1,116,97,78,86,88,·,·,·,·,·,·
CC12CCC(=O)N1C(C(=O)N1CCN(S(=O)(=O)c3cccc(C(F)(F)F)c3)CC1)CS2 (stereo not given),108,109,107,101,111,·,·,·,·,·,·
O=c1oc(-c2ccco2)nc2ccccc12,121,100,93,94,92,·,·,·,·,·,·
COc1ccc2c(c1)c1nnc(SC)nc1n2C,103,101,73,54,60,102,106,53*,98,55,0.7
N=c1c(C(=O)NC2CCCC2)cc2c(=O)n3ccccc3nc2n1Cc1ccccc1,101,110,102,105,101,·,·,·,·,·,·
O=c1c2cc(Br)ccc2nc(-c2ccc([N+](=O)[O-])cc2)n1O,121,88,69,65,68,148,169*,51*,121,80,0.2
CCC(=O)N1CCc2cc(Br)cc(S(=O)(=O)N3CCC(C(=O)NC(C)(C)C)CC3)c21,98,101,104,101,104,·,·,·,·,·,·
CC1CCN(C(=O)c2ccccc2NC(=O)c2cccc(S(=O)(=O)N(C)C)c2)CC1,99,96,102,99,100,·,·,·,·,·,·
COc1ccccc1-c1nnc(SCCN2CCOCC2)n1-c1ccc(C)cc1,100,196*,124,71,30,102,100,101,114,97,·
COc1cccc(CN(c2ccc3c(c2)CCC3)S(=O)(=O)c2ccc(-n3cnnn3)c(OC)c2)c1,94,100,96,101,98,·,·,·,·,·,·
N#Cc1ccc(-c2nc3ccc(Br)cc3c(=O)n2O)cc1,131,96,80,85,87,·,·,·,·,·,·
Cc1nnc(SCC(=O)NCc2ccco2)[nH]c1=O,85,92,94,96,94,·,·,·,·,·,·
COc1ccccc1NC1=C(Cl)C(=O)N(c2ccccc2)C1=O,101,114,106,104,105,·,·,·,·,·,-0.21
COc1ccc(OC)c(CNC(=O)C2CCCN(S(=O)(=O)N3CCC(C)CC3)C2)c1 (stereo not given),74,152,?,14*[may fluoresce violet],?,·,·,·,·,·,·
O=C1N(CN2CCN(Cc3ccccc3)CC2)c2ccccc2C12OCCCO2,96,95,99,96,101,·,·,·,·,·,·
O=C(Oc1oc(-c2ccco2)nc1C=Nc1ccccc1)c1ccco1,203*,90,71,98,79,·,·,·,·,·,0.3
CC(C)c1onc(C(=O)NC2CCCCC2)c1[N+](=O)[O-],101,99,104,100,101,·,·,·,·,·,·
SMILES,LAP4 TOR yeast,MEP2 TOR yeast,CIT2-GFP yeast,RPL19A TOR yeast,AGP1-GFP MLPCN,LAP4-GFP pick2,MEP2-GFP pick2,RPL19A-GFP pick2,CIT2-GFP pick2,AGP1-GFP pick2,s288c autofluor
Oc1ccc(N=Nc2ccccc2)o1,165*,97,112,112,96,·,·,·,·,·,0.41
CCN(CC)c1ccc(C(=O)O)cc1,99,96,97,98,93,·,·,·,·,·,·
Cc1ccc(NC(=O)CCCSc2nc3ccccc3[nH]2)cc1,123,154,165*,111,107,·,·,·,·,·,·
COc1cccc(/C=C/C(=O)c2c(O)cc(C)oc2=O)c1O,243*,82,68,90,86,·,·,·,·,·,0.1
COc1c(OC(C)=O)c(=O)n2c3ccccc3c3ccnc1c32,95,245*,93,48*,24,91,92,105,109,87,·
O=C(O)CCCc1ccc2c(c1)CCc1ccccc1-2,173*,87,59,87,72,109,96,91,97,88,·
CC(=O)Nc1ccc(Nc2cc(C)nc3c(-c4ccc(Cl)cc4)cnn23)cc1,102,95,100,97,92,·,·,·,·,·,·
O=[N+]([O-])c1cc(CN2CCN(c3cccc(C(F)(F)F)c3)CC2)c2cccnc2c1O,214*,116,114,88,·,·,·,·,·,·,0.91
Cc1cc(C)c(OCC(=O)Nc2nc(-c3ccccn3)cs2)c(C)c1,153*,83,78,88,75,·,·,·,·,·,0.3
CSc1nc(-c2ccc(C)cc2)nc(N)c1C#N,93,95,83,94,92,·,·,·,·,·,·
COc1cc(/C=C2\C(=O)ON=C2c2ccc(Cl)cc2)ccc1O,224*,98,89,85,87,·,·,·,·,·,0.5
CCOc1c(Br)cc(/C=C(\C#N)C(=O)NC2CC2)cc1OC,154*[may fluoresce green],105,95,110,112,122,115,92,97,95,·

# From PubChem BioAssay
